Results from PubChem BioAssay (NCI).
Values joined by “and” are separate entries in the source; they are usually repeats but may differ in a detail not shown here. Equal entries are not always repeated. About 83,000 compounds went through this panel and 20% of them were active in at least one assay; those are over-represented in the sample as a whole.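 Note: values are percent growth. 100 is the growth of untreated cells, values between 100 and 0 indicate rising inhibition; between -100 and 0 indicates cell death.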 Active and inactive are the calls of the source. The calls were made as follows: active = growth percent below 10; inactive = the rest.

test system: MDA-MB-468 breast; assay: NCI-60 one-dose screen, 48 h (100 = growth as untreated, 0 = no growth, -100 = all killed); conditions: 10 µM unless noted

Row | Compound | growth
1 | CC(=O)CS(C)(=O)=O | 109% (inactive)
2 | COC(=O)c1nc(-c2ccc(C)cc2)oc1S(=O)(=O)c1cccc(OC)c1 | 71.7% (inactive)
3 | CN(C)Cc1ccc(O)c(C(=O)O)c1 | 106% (inactive)
4 | CC(CN1CCCCC1)C(=O)c1ccccc1 (stereo unspecified) | 105% (inactive)
5 | CCCCCCCCCCCCCCCCCC(=O)OCCCCCCC | 114% (inactive)
6 | CCOc1nc(-c2ccccc2)cc2c(O)c(C(=O)O)[nH]c(=O)c12 | 96.2% (inactive)
7 | Nc1nonc1-c1nc2ccccc2n1CC(=O)Nc1ccc2c(c1)COC2=O | 26.2% (inactive)
8 | CCN(CC)CCCC(C)Nc1ccnc(/C=C/c2ccc(Cl)cc2)c1 (stereo unspecified) | -84.5% (active)
9 | Cc1nn(-c2ccccc2)nc1C(=O)Nc1ccccc1C(=O)NCC1CC1 | 107% (inactive) and 87.5% (inactive)
10 | CC1=C(O)C(=O)CC1 | 104% (inactive)
11 | COc1cc2c(cc1O)c(=O)n(CCN(C)C)c1c3cc4c(cc3ncc21)OCO4 | -57.9% (active)
12 | Cc1ccc(Nc2ncnc3c2c(C)nn3-c2ccc([N+](=O)[O-])cc2)cc1 | 84.2% (inactive)
13 | COc1cc(Cl)cc(-c2nn(-c3cccc(NC(=O)Nc4cc(C(F)(F)F)cc(C(F)(F)F)c4)c3)cc2-c2ccncc2)c1 | -2.95% (active)
14 | CCCCCCCCCCOC(=O)c1nn(C(C)=O)c2cc(C)c(C)cc12 | 111% (inactive)
15 | O=C(NCCNc1nccc(-c2c(-c3cccc(O)c3)nc3sccn23)n1)c1ccccc1O | 52% (inactive)
16 | NCCNc1nc2ccccc2c2c(=O)c3cc(F)cc(Cl)c3sc12 | -12.5% (active)
17 | Cc1ccc(-c2cc(-c3cccnc3)[nH]c(=O)c2C#N)cc1 | 106% (inactive)
18 | Cn1c(=O)n(-c2ccc(C(C)(C)C#N)cc2)c2c3cc(-c4cnc5ccccc5c4)ccc3ncc21 | -24.6% (active) and -48.4% (active)
19 | Clc1nccc2c(-c3csc(-c4c[nH]c5ccc(Br)cc45)n3)c[nH]c12 | 26.9% (inactive)
20 | COc1ccc2c(c1)/C(=C\c1c[nH]c3ccc(F)cc13)C(=O)N2 | 2.93% (active)
21 | CN(C)CCCC1(c2ccc(F)cc2)OCc2cc(-c3ccc4cc[nH]c4c3)ccc21 (stereo unspecified) | -27.1% (active)
22 | Cc1ccc(C2=NN(c3ccc(S(=O)(=O)NC(=O)NCc4ccccc4)cc3)C(c3ccc(N(C)C)cc3)C2)c(C)c1 (stereo unspecified) | 49.4% (inactive)
23 | C#CCNC(=O)[C@H](CC)[C@H]1CC[C@H](C)[C@H]([C@@H](C)[C@H](O)[C@H](C)C(=O)[C@H](CC)C2O[C@]3(C=CC(=O)[C@]4(CC[C@@](C)([C@H]5CC[C@](O)(CC)[C@H](C)O5)O4)O3)[C@H](C)C[C@@H]2C)O1 (stereo partly specified) | 9.34% (active)
24 | COc1cc(Cn2cc3c(c2)-c2oncc2CC3)cc(OC)c1OC | -17.1% (active)
25 | C[C@]12O[C@H](C[C@]1(O)CO)n1c3ccccc3c3c4c(c5c6ccccc6n2c5c31)CNC4=O | -47.5% (active)
26 | COc1ccc(Cc2cnc(NC(=O)c3cc(C)oc3C)s2)cc1 | 14.8% (inactive)
